Reference: PubChem BioAssay (NCATS)
Several values for one entry are separate records, joined by “and”; a condition that tells them apart may be missing. Equal values may be shown once. Inconclusive results are not listed. Activity calls are given as the source filed them. Unless noted, the call rests on the fitted dose curve; in most records, active means well fitted curve in the direction sought with a large enough effect; inconclusive means small, poorly fitted or top-dose-only effect, or another doubt; inactive means no such curve, though single readings can be large; an effect the other way counts as inactive or inconclusive.

How the values were obtained:
[1] = Cell Viability - Jurkat (AID 426;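 active means dose-dependent loss of cell ATP signal giving a full or clear fitted curve, ranked by lower potency value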; further: potency means the concentration at half of the fitted maximal effect); conditions: qHTS
Method in brief: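 Seed 5000 Jurkat E6-1 cells/well; add compound; incubate 40 hr at 37 °C; add CellTiter-Glo; wait 20 min at room temperature; read luminescence. Fit concentration-response with Hill equation for AC50.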

[2] = Cell Viability - Hek293 (AID 427;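 active means compounds whose dose-response curve shows a full or clear partial loss of cell viability, called from curve shape rather than a numeric limit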;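 further: potency means the concentration at half of the fitted maximal effect; cells exposed to compound for 40 hours at 37 °C before reading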); conditions: qHTS
Method in brief: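 HEK293 cells in complete medium were exposed to compound for 40 hr at 37 °C, then cellular ATP was read by CellTiter-Glo luminescence. Data were normalized to DMSO (basal) and 100 uM tamoxifen (100% inhibition), and AC50 came from Hill fits.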

[3] = Cell Viability - HepG2 (AID 433; calls by dose curve;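 further: potency means the concentration at half of the fitted maximal effect; potency for ATP loss meaning cytotoxicity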); conditions: qHTS
Method in brief: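 Cytotoxicity is scored as loss of intracellular ATP in HepG2 cells exposed to compounds for 40 h. Concentration-response curves, normalized to DMSO and 100 uM tamoxifen, give AC50 values.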

[4] = Cell Viability - N2a (AID 540); conditions: N2a mouse neuroblastoma cell viability; activity change, negative = cytotoxicity: at 92.2 µM (top of the series); further: potency means the concentration at half of the fitted maximal effect; nearly all actives have a fitted effect of over 45% in size
Method in brief: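 First, 1500 N2a cells per well incubate 5 hr at 37 °C; next, compounds are added and incubated 40 hr at 37 °C; finally CellTiter-Glo is added and luminescence read after 20 min, with AC50 derived by Hill modeling.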

[5] = Cell Viability - NIH 3T3 (AID 541); conditions: NIH 3T3 cell viability, qHTS; activity change, negative = cytotoxicity: at 92.2 µM (top of the series); further: potency means the concentration at half of the fitted maximal effect; nearly all actives have a fitted effect of over 25% in size
Method in brief: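 AC50 values reflect concentration-dependent loss of intracellular ATP in NIH 3T3 cells after 40 hr treatment in complete culture medium, quantified by luciferase-based luminescence.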

[6] = Cell Viability - HUV-EC-C (AID 542); conditions: HUV-EC-C endothelial cell viability, qHTS; series mostly up to 92.2 µM; further: potency means the concentration at half of the fitted maximal effect; nearly all actives have a fitted effect of over 35% in size
Method in brief: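 Decrease in cellular ATP, quantified by luciferase luminescence, reflects toxicity in normal human vascular endothelial HUV-EC-C cells given compound for 40 hr in complete culture medium. Values are AC50s from concentration-response curves.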

[7] = Cell Viability - H-4-II-E (AID 543); conditions: H-4-II-E rat hepatoma viability; series mostly up to 92.2 µM; further: potency means the concentration at half of the fitted maximal effect; nearly all actives have a fitted effect of over 35% in size
Method in brief: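 Here, cytotoxicity is measured in the rat hepatoma line H-4-II-E as loss of intracellular ATP after 40 hr compound treatment, detected by luciferase luminescence.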

[8] = Cell Viability - SH-SY5Y (AID 544); conditions: SH-SY5Y neuroblastoma cell viability; viability change, negative = cytotoxic: at 92.2 µM (top of the series); further: nearly all actives have a fitted effect of over 55% in size
Method in brief: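 Cytotoxicity is scored as a concentration-dependent fall in intracellular ATP in human SH-SY5Y cells treated 40 hr in complete culture medium. Potency is expressed as AC50 from a Hill equation fit.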

[9] = Cell Viability - Mesenchymal (AID 546); conditions: mesenchymal cells viability, qHTS; activity change, negative = cytotoxicity: at 91.7 µM (top of the series);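 further: potency means the concentration at half of the fitted maximal effect; cells exposed to compound for 40 hours before reading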
Method in brief: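 Human kidney mesenchymal cells from normal renal glomeruli, 1000 cells/well, rested 5 hr at 37 °C, then treated 40 hr at 37 °C in complete medium. Cellular ATP read by CellTiter-Glo luminescence; AC50 from Hill-equation fits.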

[10] = Cellular Toxicity (caspase-3) HepG2 (AID 654); conditions: HepG2 caspase-3 activation, luminescence; series mostly up to 92.2 µM;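 further: cells exposed to compound for 16 hours before reading; 0% = DMSO alone and 100% = caspase signal from 100 µM tamoxifen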
Method in brief: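 qHTS, HepG2, 1500 cells/well, complete medium; cpd 16 h 37 °C; Caspase-Glo 3/7, 20 min RT; lum. Norm: DMSO vs 100 uM tamoxifen; AC50 Hill fit.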

[11] = Cellular Toxicity (caspase-3) HUV-EC-C (AID 656); conditions: HUV-EC-C cells, caspase-3 activation (apoptosis); series mostly up to 92.2 µM
Method in brief: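 Read-out: luminescence proportional to caspase 3/7 activity, measured 20 min after adding Caspase-Glo 3/7 reagent. Cells (HUV-EC-C) had received compound for 16 hr at 37°C. Increases relative to DMSO and 100 uM tamoxifen gave concentration-response AC50 values.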

[12] = Cellular Toxicity (caspase-3) SHSY5Y (AID 657); conditions: SH-SY5Y caspase-3 activation; series mostly up to 91.7 µM
Method in brief: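 Cells plated and incubated 5 h at 37 °C, dosed over a concentration range, incubated 16 h, then given Caspase-Glo 3/7 reagent for 1 h at room temperature before luminescence reading. Staurosporine (10 uM) defined full stimulation.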

[13] = Cellular Toxicity (caspase-3) BJ (AID 658); conditions: BJ fibroblasts, luminescence; Potency: caspase-3 activation; series mostly up to 91.7 µM
Method in brief: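 BJ human foreskin fibroblasts, 1000 cells/well, treated 16 hours at 37 °C in complete medium; caspase 3/7 activity by Caspase-Glo luminescence after 1 hr at room temperature. Normalized to DMSO and 10 uM staurosporine; AC50 from Hill fits.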

[14] = Cellular Toxicity (caspase-3) MRC-5 (AID 659); conditions: MRC-5 cells, luminescence, normalized: DMSO 0%, 10 µM staurosporine 100%; series mostly up to 91.7 µM
Method in brief: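 MRC-5 human normal lung fibroblasts, 1500 cells/well, treated 16 h at 37 °C in complete medium. Caspase 3/7 measured by Caspase-Glo luminescence after 1 h at room temperature. Normalized to DMSO and 10 uM staurosporine; AC50 from Hill fit.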

[15] = Cellular Toxicity (caspase-3) Mesangial (AID 660); conditions: mesangial cells, normalized: DMSO 0%, 100 µM tamoxifen 100%; series mostly up to 91.7 µM
Method in brief: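 Concentration-response qHTS: compound-induced rise in caspase 3/7 luminescence in human mesangial cells after 16 h, normalized to DMSO and 100 uM tamoxifen controls.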

[16] = Cellular Toxicity (caspase-3) SK-N-SH (AID 661); conditions: SK-N-SH caspase-3 activation, qHTS, DMSO as zero, staurosporine as full; series mostly up to 91.7 µM
Method in brief: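 Caspase 3/7 activation is measured as a luminescence increase from aminoluciferin released by substrate cleavage in SK-N-SH cells after 16 hr compound treatment; values are AC50 from concentration-response curves.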

[17] = Cellular Toxicity (caspase-3) H-4-II-E (AID 663); conditions: H-4-II-E rat hepatoma; Potency: caspase-3 activation; series mostly up to 92.2 µM;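 further: cells exposed to compound for 16 hr before readout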
Method in brief: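 Rat hepatoma H-4-II-E cells (1500/well) plated 5 hr, then exposed to compound titrations for 16 hr at 37 °C. Caspase-Glo 3/7 luminescence read after 20 min at RT; data normalized to DMSO and 100 uM tamoxifen, AC50 from Hill fits.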

[18] = Cellular Toxicity (caspase-3) Hek293 (AID 664); conditions: HEK293 caspase-3 activation, DMSO = 0%, 100 µM tamoxifen = 100%; at 92.2 µM (top of the series);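 further: cells exposed to compound for 16 h at 37 °C before readout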
Method in brief: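 Activation of caspase-3/7 is measured as increased luminescence from cleaved peptide-aminoluciferin substrate in HEK293 cells treated 16 hours at 37 °C. AC50 values come from Hill-equation fits of concentration-response data.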

[19] = Cellular Toxicity (caspase-3) N2a (AID 665); conditions: N2a cells, luminescence, normalized: DMSO 0%, 10 µM staurosporine 100%; series mostly up to 92.2 µM;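 further: compound exposure lasted 16 h at 37 °C before readout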
Method in brief: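 Plated mouse neuroblastoma N2a cells received titrated compounds for 16 h in complete medium. Caspase activity was then detected with a peptide-aminoluciferin luminescent reagent.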

[20] = Cellular Toxicity (caspase-3) NIH 3T3 (AID 666); conditions: NIH 3T3 caspase-3 activation, apoptosis/toxicity, 0% DMSO, 100% is 100 µM tamoxifen; series mostly up to 92.2 µM;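 further: caspase signal read after 16 h compound exposure; 0% = DMSO basal and 100% = 100 µM tamoxifen stimulation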
Method in brief: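 Concentration-response qHTS in NIH 3T3 mouse fibroblasts scores caspase-3/7 activation as rising luminescence after 16 hr compound exposure. Signals are scaled between DMSO-only and 100 uM tamoxifen.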

[21] = Cellular Toxicity (caspase-3) Renal Proximal Tubule (AID 667); conditions: renal proximal tubule cells, primary cells freshly taken from rat; Potency: caspase-3 activation; series mostly up to 91.7 µM;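 further: cells exposed to compound for 16 hours at 37 °C before detection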
Method in brief: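 In qHTS format, rat primary proximal tubule cells seeded at 1000 per well are exposed to compounds for 16 hours at 37 °C. An increase in Caspase-Glo 3/7 luminescence indicates caspase activation.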

[22] = target: Cytochrome P450 3A4 (Homo sapiens) (UniProt P08684); assay: qHTS Assay for Inhibitors and Substrates of Cytochrome P450 3A4 (AID 884); conditions: recombinant CYP3A4, Luciferin-PPXE luminescence; series mostly up to 57.1 µM; further: potency means the concentration at half of the fitted maximal effect; nearly all actives have a fitted effect of over 50% in size
Method in brief: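 20 nM human CYP3A4 with 25 uM Luciferin-PPXE (at KM) in 200 mM KPO4, preincubated 10 min with compound; NADPH regeneration started a 60 min RT reaction. Luciferin detected by luminescence, normalized to 57 uM ketoconazole as full inhibition.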

[23] = MultiTox-Fluor Cytotoxicity Assay - LYMP1-001 - Dead Cells (AID 946); conditions: LYMP1-001 lymphoblastoid cells, dead-cell protease fluorescence; series mostly up to 92.2 µM;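 further: 0% = DMSO and 100% = tetraoctylammonium bromide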
Method in brief: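 LYMP1-001 lymphoblastoid cells (2500/well) treated 16 h at 37 C. Dead-cell protease cleavage of bis-AAF-R110 read at Ex/Em 485/520. Normalized to DMSO and 15 uM tetraoctylammonium bromide; AC50 from Hill fits.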

[24] = MultiTox-Fluor Cytotoxicity Assay - LYMP1-001 - Live Cells (AID 947); conditions: LYMP1-001 lymphoblastoid cells, live-cell protease fluorescence viability; series mostly up to 92.2 µM; further: potency means the concentration at half of the fitted maximal effect
[25] = Cell Viability - LYMP1-002 - Assay at 16 hr (AID 948); conditions: LYMP1-002 lymphoblastoid cell viability; series mostly up to 92.2 µM; further: potency means the concentration at half of the fitted maximal effect
Method in brief: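 Acute cytotoxicity is scored as a concentration-dependent fall in intracellular ATP in a human lymphoblastoid line (LYMP1-002) after 16 hr compound exposure at 37 C, measured by luciferase luminescence.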

[26] = MultiTox-Fluor Cytotoxicity Assay - LYMP1-002 - Dead Cells (AID 960); conditions: LYMP1-002 lymphoblastoid cells, dead-cell protease fluorescence; series mostly up to 46.1 µM;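 further: 0% = DMSO and 100% = tetraoctylammonium bromide; nearly all actives have a fitted effect of over 60% in size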
Method in brief: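 Acute cytotoxicity in a human lymphoblastoid line is scored as rising dead-cell protease signal after 16 hr exposure at 37 C, measured fluorometrically (485/520).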

[27] = MultiTox-Fluor Cytotoxicity Assay - LYMP1-003 - Dead Cells (AID 961); conditions: LYMP1-003 lymphoblastoid cells, dead-cell protease fluorescence; series mostly up to 92.2 µM;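 further: 0% = DMSO and 100% = tetraoctylammonium bromide; nearly all actives have a fitted effect of over 70% in size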
Method in brief: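 LYMP1-003 human lymphoblastoid cells (2500/well) exposed to compound 16 h at 37 C in complete medium; dead-cell protease read with bis-AAF-R110 fluorescence (Ex/Em 485/520) after 60 min at room temperature. Normalized to DMSO and 15 uM tetraoctylammonium bromide; AC50 from Hill fit.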

[28] = Cell Viability - LYMP1-003 - Assay at 24 hr (AID 963); conditions: LYMP1-003 lymphoblastoid cell viability; series mostly up to 92.2 µM; further: potency means the concentration at half of the fitted maximal effect
Method in brief: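 Acute toxicity in LYMP1-003 lymphoblastoid cells: 24 hr compound treatment at 37 C, ATP measured with CellTiter-Glo after 30 min at room temperature. AC50 derived by fitting the Hill equation to qHTS titrations.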

[29] = Cell Viability - LYMP1-003 - Assay at 40 hr (AID 964); conditions: LYMP1-003 lymphoblastoid viability; series mostly up to 92.2 µM; further: potency means the concentration at half of the fitted maximal effect; nearly all actives have a fitted effect of over 60% in size
Method in brief: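 This qHTS cytotoxicity screen treats human lymphoblastoid cells (LYMP1-003) with compounds for 40 hr and quantifies cellular ATP via luciferase luminescence.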

[30] = Cell Viability - LYMP2-004 (AID 966); conditions: LYMP2-004 lymphoblastoid cell viability, qHTS; series mostly up to 92.2 µM; further: potency means the concentration at half of the fitted maximal effect; nearly all actives have a fitted effect of over 65% in size
Method in brief: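 Acute toxicity is scored as a concentration-dependent drop in intracellular ATP, quantified by luciferase luminescence, in human lymphoblastoid cells exposed to compound for 24 hr. AC50 derives from Hill-equation modelling.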

[31] = Cell Viability - LYMP2-005 (AID 967); conditions: LYMP2-005 lymphoblastoid cell viability; series mostly up to 92.2 µM; further: potency means the concentration at half of the fitted maximal effect
Method in brief: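 qHTS viability screen in LYMP2-005 cells: 24 h at 37 C with compound, ATP luminescence via CellTiter-Glo, AC50 from Hill curves.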

[32] = Cell Viability - LYMP2-009 (AID 968); conditions: LYMP2-009 lymphoblastoid cell viability; series mostly up to 92.2 µM; further: potency means the concentration at half of the fitted maximal effect; nearly all actives have a fitted effect of over 55% in size

Sequence of Cytochrome P450 3A4 (Homo sapiens) (P08684 whole entry, looked up): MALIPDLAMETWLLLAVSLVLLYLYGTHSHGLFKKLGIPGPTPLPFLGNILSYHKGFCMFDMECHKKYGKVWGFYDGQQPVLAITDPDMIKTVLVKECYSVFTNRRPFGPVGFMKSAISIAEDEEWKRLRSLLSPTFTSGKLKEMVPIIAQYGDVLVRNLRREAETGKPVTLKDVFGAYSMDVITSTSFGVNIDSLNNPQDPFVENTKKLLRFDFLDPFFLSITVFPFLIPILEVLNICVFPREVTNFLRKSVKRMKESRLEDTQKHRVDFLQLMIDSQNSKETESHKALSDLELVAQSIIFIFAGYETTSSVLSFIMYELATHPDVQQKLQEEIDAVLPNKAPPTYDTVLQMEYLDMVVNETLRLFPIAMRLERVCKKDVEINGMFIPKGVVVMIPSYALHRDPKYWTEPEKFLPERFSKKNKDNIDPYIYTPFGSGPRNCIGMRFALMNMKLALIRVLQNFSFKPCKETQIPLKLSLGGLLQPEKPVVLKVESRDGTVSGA

N=C1C=CC(=C(c2ccc(N)cc2)c2ccc(N)cc2)C=C1
inactive: Potency [10] | Potency [11] | Potency [12] | Potency [13] | outcome [14] | outcome [15] | outcome [16] | Potency [17] | caspase-3 activation [18] -1.95% | outcome [19] | outcome [20] | Potency [21] | Potency [23] | Potency [26] | Potency [27]
active: Potency [1] 15.1 µM | Potency [2] 19.6 µM | Potency [3] 18.6 µM | Potency [4] 3.98 µM | Potency [5] 3.16 µM | Potency [6] 20 µM | Potency [7] 31.6 µM | viability change, negative = cytotoxic [8] -99.9% | Potency [9] 7.94 µM | Potency [22] 12.6 µM and 3.16 µM | Potency [24] 15.8 µM | Potency [25] 25.1 µM | Potency [28] 15.8 µM | Potency [29] 12.6 µM | Potency [30] 12.6 µM | Potency [31] 12.6 µM | Potency [32] 7.94 µM
